PubChem BioAssay (NCATS)
Results filed as inconclusive are left out. The source made the active and inactive calls. Calls come from the whole dose curve; as a rule, active = well fitted curve in the direction sought with a large enough effect; inconclusive = small, poorly fitted or top-dose-only effect, or another doubt; inactive = no such curve, though single readings can be large; an effect the other way counts as inactive or inconclusive.

Legend:
[1] = qHTS for Inhibitors of Plasmodium falciparum (DD2) proliferation (AID 504314);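 note: parasite DNA measured by SYBR Green fluorescence after red cell lysis; plate controls were DMSO vehicle for no effect and artemisinin wells for full effect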
How it was run: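 Infected RBCs, 0.3% parasitemia, 2.5% Hct; compound 72 h, 37C/5% CO2; lyse + SYBR Green I, RT overnight, dark; read ex485/em535; normalize to DMSO and artemisinin 0.29 uM.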

[2] = qHTS for Inhibitors of Plasmodium falciparum (GB4) proliferation (AID 504315);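 note: 0% = DMSO vehicle and -100% = 0.29 µM artemisinin control; nearly all actives have a fitted effect of over 50% in size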
How it was run: (§1)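 Erythrocytes infected with P. falciparum line (0.3% parasitemia, 2.5% hematocrit final) incubated with compounds 72 h at 37 °C, 5% CO2; SYBR Green lysis buffer added, fluorescence read next day. Normalized to 0.29 uM artemisinin and DMSO.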

[3] = qHTS for Inhibitors of Plasmodium falciparum (7G8) proliferation (AID 504316);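 note: series mostly up to about 6.7 µM; 0% = DMSO vehicle and -100% = 0.29 µM artemisinin full kill; nearly all actives have a fitted effect of over 65% in size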
How it was run: as §1

[4] = qHTS for Inhibitors of Plasmodium falciparum (HB3) proliferation (AID 504318);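 note: 0% = DMSO vehicle and -100% = artemisinin control; nearly all actives have a fitted effect of over 60% in size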
How it was run: as §1

[5] = qHTS for Inhibitors of Plasmodium falciparum (CP250) proliferation (AID 504320);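 note: plate controls were DMSO vehicle for no effect and 0.29 µM artemisinin control for full effect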
How it was run: as §1

CC#CCN1C(=O)N(C)C(c2ccccc2)C(C(=O)OC)=C1C (configuration not stated)
inactive: Potency [1] | Potency [2] | Potency [3] | Potency [4] | Potency [5]

C=C(CCN1C=C(C(=O)OCC)C(c2ccccc2)NC1=O)c1ccccc1 (configuration not stated)
inactive: Potency [1] | Potency [2] | Potency [3] | Potency [4]

COc1cccc2c1[C@H](C=Cc1ccccc1)[C@@H]([C@H](O)COC(C)=O)OC2
inactive: Potency [1] | Potency [2] | Potency [3] | Potency [4] | Potency [5]

COC(=O)N1C2CC3(C)CC(=O)CC1(C)C3c1ccccc12 (configuration not stated)
inactive: Potency [1] | Potency [2] | Potency [3] | Potency [4] | Potency [5]

C=CC[C@@](C(C)=O)(C(=O)OC)[C@@H](NC(=O)OC)c1ccccc1
inactive: Potency [1] | Potency [2] | Potency [3] | Potency [4] | Potency [5]

COC(=O)C(C(C)=O)C1c2ccccc2C=C(C)N1C(=O)OC (configuration not stated)
inactive: activity, negative = inhibition [1] -3.36% [at 1.12 µM] | Potency [2] | Potency [3] | Potency [4]

COC(=O)N1C(C)=Cc2ccccc2C1CC(C)=CC(C)=O (configuration not stated)
inactive: Potency [1] | Potency [2] | Potency [3] | Potency [4] | Potency [5]

CC(C)CON=C1C[C@@H](O)[C@@H](O)[C@@H]2[C@H]3C(=O)N(c4ccc(F)cc4F)C(=O)[C@@H]3CC[C@@H]12
inactive: Potency [1] | Potency [2] | Potency [3] | Potency [4] | Potency [5]

COC(=O)C1=C2C=C(C)CC(C)N2C(=O)NC1c1ccccc1 (configuration not stated)
inactive: Potency [1] | Potency [2] | Potency [3] | Potency [4] | Potency [5]

COCC=CC1=CC2=CC(=O)C(C)(OC(=O)c3cnc4ccccc4n3)C(=O)C2=CN1CC1CC1 (configuration not stated)
inactive: Potency [1] | Potency [2] | Potency [3] | Potency [4]

COCC(=O)C(C(=O)OC)[C@H](CCc1ccccc1)NC(=O)OC (some centres not stated)
inactive: Potency [1] | Potency [2] | Potency [3] | Potency [4] | Potency [5]

CC1(OC(=O)c2ccco2)C(=O)C=C2C=C(c3ccsc3)OC=C2C1=O (configuration not stated)
inactive: Potency [1] | Potency [2] | Potency [3] | Potency [4] | Potency [5]
